# Laboratory results from PubChem BioAssay (NCATS).
# Inconclusive results are not listed. Unmarked numbers belong to inactive results. Calls follow the shape of the dose curve; as a rule, active = well fitted inhibition curve with a large enough effect; inconclusive = small, poorly fitted or top-dose-only effect, or effect the other way; inactive = flat fitted curve, though single readings scatter.
# Target: ATP-dependent 6-phosphofructokinase (Trypanosoma brucei brucei) (UniProt O15648)
# Assay: qHTS Assay to Find Inhibitors of T. brucei phosphofructokinase: hit validation (AID 492961);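 also: luminescence reports ADP formed as PFK phosphorylates fructose-6-phosphate with ATP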
# Conditions: T. brucei PFK, ADP-Glo luminescence; series mostly up to 51.4 µM; activity change, negative = inhibition: at the top concentration
# How it was run: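 Inhibition of parasite PFK is measured as reduced ADP formation, quantified via luciferase after ATP depletion. Assay used 0.1 mM ATP, 0.5 mM F6P, 1.25 nM enzyme, 45 min incubation.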
# % is scaled to controls: 0 for no effect and ±100 for the full control effect.
# ATP-dependent 6-phosphofructokinase (Trypanosoma brucei brucei), sequence (O15648 whole entry, looked up): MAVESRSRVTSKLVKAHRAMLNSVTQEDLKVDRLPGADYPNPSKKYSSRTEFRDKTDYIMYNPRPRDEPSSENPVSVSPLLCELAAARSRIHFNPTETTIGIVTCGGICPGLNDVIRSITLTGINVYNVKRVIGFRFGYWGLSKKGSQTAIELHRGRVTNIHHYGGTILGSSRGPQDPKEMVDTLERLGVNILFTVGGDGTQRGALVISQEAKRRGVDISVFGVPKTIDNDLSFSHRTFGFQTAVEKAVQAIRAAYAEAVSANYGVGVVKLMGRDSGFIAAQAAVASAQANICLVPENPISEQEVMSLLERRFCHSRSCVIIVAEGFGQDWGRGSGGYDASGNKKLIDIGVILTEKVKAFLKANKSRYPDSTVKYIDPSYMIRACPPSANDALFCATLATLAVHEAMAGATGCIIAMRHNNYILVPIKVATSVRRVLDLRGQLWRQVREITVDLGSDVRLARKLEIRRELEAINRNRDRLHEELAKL
row,SMILES,"activity change, negative = inhibition"
1,CCCCC/C=C\C/C=C\C/C=C\CCCCC(=O)O,-10.4%
2,CCc1ccc(S(=O)(=O)O)cc1,0.799%
3,COC(=O)CCC[N+](C)(C)C,-7.86%
4,CCOc1ccc(S(=O)(=O)O)c2cccnc12,7.21%
5,Nc1nccs1,-3.99%
6,CCc1ncnc2cc(OC)c(OC)cc12,6.35%
7,O=C(NNCNNC(=O)c1ccncc1)c1ccncc1,-9.65%
8,CCOC(=O)c1c[nH]c2cc(OCC(C)C)c(OCC(C)C)cc2c1=O,-0.162%
9,CC(C)NCC(O)COc1ccccc1-n1cccc1 (stereo unspecified),-2.01%
10,[O]=[Bi][O][Bi]=[O],8.75%
11,CN1C(=O)C[C@@H](C(=O)N[C@@H](Cc2cnc[nH]2)C(=O)N2CCC[C@H]2C(N)=O)NC1=O,-6.42%
12,CC1=C(/C=C/C(C)=C/C=C/C(C)=C/C(=O)Oc2c(C)c(C)c3c(c2C)CC[C@@](C)(CCC[C@H](C)CCC[C@H](C)CCCC(C)C)O3)C(C)(C)CCC1,0.793%
13,NC(=O)Oc1ccc(Cc2ccccc2)cc1,-25.3%
14,CCOC(C)OCC,5.81%
15,CC(C)c1ncc([N+](=O)[O-])n1C,-14.1%
16,CCC(C(=O)NC(N)=O)c1ccccc1 (stereo unspecified),4.38%
17,C[C@H](O)CN(C)C,-1.72%
18,CC1=CC(=O)NS(=O)(=O)O1,0%

row,SMILES,"activity change, negative = inhibition"
1,COc1ccc2c(=O)c(C)c(-c3ccccc3)oc2c1CN(C)C,0.568%
2,CCCCCCCCCCCCOCCCN,-0.748%
3,Cc1cc(C(=O)NCCc2ccc(S(=O)(=O)NC(=O)NN3CCCCCC3)cc2)no1,-2.71%
4,O=C1c2ccccc2C(=O)C1c1ccc(F)cc1,-0.422%
5,COc1ccc(/C=C/C(=O)OCCC(C)C)cc1,3.47%
6,NC(=O)[C@H]1O[C@@H](O)[C@H](O)[C@@H](O)[C@@H]1O,-5.54%
7,CCCCCCCCCCCCCC(=O)OCC(COP(=O)([O-])OCC[N+](C)(C)C)OC(=O)CCCCCCCCCCCCC (stereo unspecified),6.03%
8,C=CC(C)(O)CC/C=C(\C)CCC=C(C)C (stereo unspecified),3.09%
9,CC1CCC(NC(=O)N(CCCl)N=O)CC1 (stereo unspecified),-6.09%
10,CCOC(=O)[C@@H](N)CS,15.1%
11,Cc1ncc(C[n+]2csc(CCOP(=O)(O)O)c2C)c(N)n1,0%
12,CN(C)CCC=C1c2ccccc2C(C)(C)c2ccccc21,-1.73%
13,COC(=O)CC[C@H](N)C(=O)O,-3.73%
14,CN1CCc2c(c3ccccc3n2Cc2ccccc2)C1,-8.94% [at 24.3 µM]
15,O=C(OCc1ccccc1)c1ccc(O)cc1,0.719%
16,Cc1cccc(Nc2ncccc2C(=O)O)c1C,-4.89%
17,CN(Cc1ccccc1)Cc1ccccc1,-1.16%
18,O=C(Nc1ccc(O)cc1)c1ccccc1O,-2%
